According to PubChem BioAssay (NCATS):
Where “and” joins values, the source holds several entries; their conditions need not be identical. Equal values may be shown once. Inconclusive results are not listed. A number with no mark means an inactive call. Calls of active or inactive are those of the source. Unless noted, calls come from the whole dose curve; as a rule, active = well fitted curve in the direction sought with a large enough effect; inconclusive = small, poorly fitted or top-dose-only effect, or another doubt; inactive = no such curve, though single readings can be large; an effect the other way counts as inactive or inconclusive.

Legend:
[1] = qHTS Assay for Identifying Gametocytocidal Compounds (AID 743244); note: potency is the fitted concentration of half-maximal effect;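 for max response: % is set by controls: 0 for no effect and ±100 for the full control effect; actives lower the fluorescent signal which means gametocytes are killed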; settings: P. falciparum 3D7 stage III-V gametocytes, alamarBlue, 72 h; max response: stronger effect = lower value
How it was run: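 P. falciparum 3D7 stage III–V gametocytes (20,000 cells/well) were exposed to compounds for 72 h at 37 °C, 5% CO2. AlamarBlue was then added for 24 h; decreased resorufin fluorescence (Ex 525/Em 598 nm) indicated loss of viability.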

[2] = Drug repurposing screens with cells derived from glioblastoma tumor samples (AID 1345199); settings: GBM patient neurospheres viability, ATP luminescence, 48 h; note: nearly all actives have a fitted effect of over 40% in size; note: potency is the fitted concentration of half-maximal effect; for activity, negative = cell killing: % is set by controls: 0 for no effect and ±100 for the full control effect
How it was run: (§1)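 Primary testing used CD133+ neurospheres from four GBM patients, seven concentrations, 48 h exposure and ATP-based viability; confirmation added three slower-growing patient lines.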

astro = experiment: as above; settings: viability, ATP luminescence, 48 h; series mostly up to 45.9 µM
How it was run: as §1

[3] = P-glycoprotein substrates identified in KB-3-1 adenocarcinoma cell line, qHTS therapeutic library screen (AID 1346986); note: nearly all actives have a fitted effect of over 60% in size;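 note: potency is the fitted concentration of half-maximal effect; potency is for cytotoxicity meaning loss of cell viability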; for activity change, negative = cytotoxicity: % is set by controls: 0 for no effect and ±100 for the full control effect
How it was run: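 Viability by CellTiter-Glo after 72 h compound exposure at 37 degree C, 5% CO2. Cytotoxic call: curve class -1.1 to -2.4, maximum response >50%, AC50 < 10 uM, compared across KB-3-1 and P-gp-overexpressing KB-8-5-11.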

[4] = qHTS to identify inhibitors of the type 1 interferon - major histocompatibility complex class I in skeletal muscle: primary screen against the NCATS Mechanism Interrogation Plate v5.0 (MIPE) Libary (AID 1347411); note: nearly all actives have a fitted effect of over 65% in size; note: potency is the fitted concentration of half-maximal effect;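 for activity change, negative = inhibition: plate controls were vehicle for no effect and reference inhibitor for full effect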
How it was run: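 IFN-beta-driven (4 ng/ml) HLA-B-HiBit expression in CRISPR-tagged C25cl48 myoblasts; compounds 11-pt, 1:3, max 46 uM, 24 hr exposure; lytic NanoLuc complementation luminescence.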

[5] = qHTS assay to identify inhibitors of the type 1 interferon - major histocompatibility complex class I in skeletal muscle: Counter screen cell viability and HiBit confirmation (AID 1347412); settings: iHSKM muscle cells + IFN-b, HiBiT or CellTiter-Glo, 24 h; for Potency: HiBiT; for activity change, negative = inhibition: Viability, at 45.9 µM (top of the series); note: potency is the fitted concentration of half-maximal effect; for activity change, negative = inhibition: % is set by controls: 0 for no effect and ±100 for the full control effect; for all read-outs here: nearly all actives have a fitted effect of over 60% in size
How it was run: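 Human myoblast knock-in line, 4.0 ng/ml IFN-beta stimulation, 24 h compound treatment. Endpoints: HiBiT lytic luminescence (HLA-B level) and CellTiter Glo (ATP). Dosing 12 concentrations, 3-fold steps, 46 uM highest final.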

[6] = biological target: Luciferin 4-monooxygenase (Photinus pyralis) (UniProt P08659); experiment: Biochemical firefly luciferase enzyme assay for NPC (AID 624030);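 note: purified P. pyralis luciferase at 10 nM with luciferin and ATP substrate; 0% = DMSO and -100% = full luciferase inhibition by PTC124 control; nearly all actives have a fitted effect of over 70% in size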
How it was run: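 Purified P. pyralis luciferase at 10 nM in 50 mM Tris Acetate (final), luminescence read within 5 minutes of enzyme addition to compounds. Activity normalised to PTC124 versus DMSO; concentration-response curves classed by r2, magnitude and activity.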

[7] = system: Zika virus NS2B-NS3 protease; experiment: Primary screen GU AMC qHTS for Zika virus inhibitors (AID 1347154); note: nearly all actives have a fitted effect of over 70% in size; note: potency is the fitted concentration of half-maximal effect;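 for activity change, negative = inhibition: 0% = no-inhibitor control and -100% = no-enzyme control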
How it was run: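 Unlinked Zika NS2B hydrophilic domain–NS3 protease complex at 25 nM in 10 mM Tris-HCl pH 8.0, 0.01% Tween 20, with an AMC peptide substrate. Fluorescence change (340/450 nm) over 15 min at room temperature, normalized to controls, fitted to 4-parameter Hill.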

[8] = Primary qHTS for small molecule stabilizers of the endoplasmic reticulum resident proteome: Secreted ER Calcium Modulated Protein (SERCaMP) assay (AID 1508630); note: % is set by controls: 0 for no effect and ±100 for the full control effect
How it was run: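 The SH-SY5Y reporter protocol was run at 3 concentrations up to 38.3 uM (primary) or 11 concentrations (follow-up): 16 h compound, 100 nM thapsigargin for 4 h, then extracellular luciferase luminescence.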

[9] = biological target: Cytochrome P450 2D6 (Homo sapiens) (UniProt P10635); experiment: Cytochrome P450 family 2 subfamily D member 6 (CYP2D6) small molecule antagonists: luciferase biochemical (cell-free) qHTS assay (AID 1645840; active = well fitted curve in the direction sought with a large enough effect in the repeat runs; an effect the other way counts as inactive or inconclusive; note: potency is the fitted concentration of half-maximal effect; nearly all actives have a fitted effect of over 55% in size)
How it was run: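 P450-Glo CYP2D6 system: proluciferin substrate converted by enzyme to luciferin, read by luminescence proportional to activity. Enzyme-substrate mix with compound 10 min at room temperature, then NADPH regeneration 1 h before detection reagent.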

[10] = biological target: Cytochrome P450 2C9 (Homo sapiens) (UniProt P11712); experiment: Cytochrome P450 family 2 subfamily C member 9 (CYP2C9) small molecule antagonists: luciferase biochemical (cell-free) qHTS assay (AID 1645842; active = well fitted curve in the direction sought with a large enough effect in the repeat runs; an effect the other way counts as inactive or inconclusive; note: % is set by controls: 0 for no effect and ±100 for the full control effect; nearly all actives have a fitted effect of over 55% in size)
How it was run: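 P450-Glo CYP2C9 system: proluciferin substrate with enzyme in mix containing 0.4% BSA, 10 min at room temperature, then NADPH regeneration solution added and incubated 1 h at 37C. Detection reagent stopped reaction; luminescence read after 20 min as RLU.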

[11] = at 45.9 µM (top of the series), tumour line B
[12] = at 45.9 µM (top of the series), tumour line D
[13] = at 46.1 µM (top of the series), tumour line C

Luciferin 4-monooxygenase (Photinus pyralis), sequence (P08659 whole entry, looked up): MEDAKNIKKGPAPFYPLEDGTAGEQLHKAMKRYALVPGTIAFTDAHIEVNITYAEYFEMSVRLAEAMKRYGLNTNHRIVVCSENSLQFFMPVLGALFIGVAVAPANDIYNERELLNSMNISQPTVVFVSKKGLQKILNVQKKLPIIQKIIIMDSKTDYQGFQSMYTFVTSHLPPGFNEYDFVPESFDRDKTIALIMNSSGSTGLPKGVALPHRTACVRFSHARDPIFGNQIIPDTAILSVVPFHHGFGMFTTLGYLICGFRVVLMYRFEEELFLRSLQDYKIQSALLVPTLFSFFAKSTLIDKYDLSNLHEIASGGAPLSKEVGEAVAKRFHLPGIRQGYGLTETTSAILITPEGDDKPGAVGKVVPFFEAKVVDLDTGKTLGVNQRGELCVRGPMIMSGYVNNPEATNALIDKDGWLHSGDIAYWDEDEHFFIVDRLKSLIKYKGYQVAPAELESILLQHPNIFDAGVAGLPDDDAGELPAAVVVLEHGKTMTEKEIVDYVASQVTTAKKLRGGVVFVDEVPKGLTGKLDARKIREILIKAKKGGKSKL
Cytochrome P450 2C9 (Homo sapiens), sequence (P11712 whole entry, looked up): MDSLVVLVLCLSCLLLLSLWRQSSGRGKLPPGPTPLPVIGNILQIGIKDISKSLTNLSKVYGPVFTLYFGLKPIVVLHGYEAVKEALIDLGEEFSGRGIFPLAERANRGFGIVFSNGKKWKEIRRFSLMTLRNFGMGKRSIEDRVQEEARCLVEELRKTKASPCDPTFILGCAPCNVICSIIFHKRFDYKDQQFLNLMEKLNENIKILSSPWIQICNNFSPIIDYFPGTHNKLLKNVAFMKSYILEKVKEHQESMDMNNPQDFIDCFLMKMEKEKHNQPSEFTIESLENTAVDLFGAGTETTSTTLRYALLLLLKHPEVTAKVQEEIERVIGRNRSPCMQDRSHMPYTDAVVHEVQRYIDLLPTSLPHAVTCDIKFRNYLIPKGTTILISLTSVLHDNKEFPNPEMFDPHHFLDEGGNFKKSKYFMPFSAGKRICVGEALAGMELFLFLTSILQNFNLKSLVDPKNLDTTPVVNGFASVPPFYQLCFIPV
Cytochrome P450 2D6 (Homo sapiens), sequence (P10635 whole entry, looked up): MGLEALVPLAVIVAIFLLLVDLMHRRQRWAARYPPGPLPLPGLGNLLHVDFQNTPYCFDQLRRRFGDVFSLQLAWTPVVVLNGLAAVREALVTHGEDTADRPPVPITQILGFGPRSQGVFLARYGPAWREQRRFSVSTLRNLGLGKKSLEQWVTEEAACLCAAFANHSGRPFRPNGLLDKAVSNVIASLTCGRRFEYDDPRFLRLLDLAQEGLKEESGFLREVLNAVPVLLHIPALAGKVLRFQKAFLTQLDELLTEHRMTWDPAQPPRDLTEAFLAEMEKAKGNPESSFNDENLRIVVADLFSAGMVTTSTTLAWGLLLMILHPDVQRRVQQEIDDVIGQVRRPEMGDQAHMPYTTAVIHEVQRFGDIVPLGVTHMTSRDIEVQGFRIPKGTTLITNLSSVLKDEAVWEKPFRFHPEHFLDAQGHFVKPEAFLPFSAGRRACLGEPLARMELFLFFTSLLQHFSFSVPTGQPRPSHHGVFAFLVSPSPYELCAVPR

## COc1cc([C@@H]2c3cc4c(cc3C(O[C@@H]3O[C@@H]5CO[C@@H](C)O[C@H]5[C@H](O)[C@H]3O)C3COC(=O)[C@@H]32)OCO4)cc(OC)c1OP(=O)(O)O (stereo partly specified)
[1]
  max response: 4.76% and -12.7%
[2]; [11]
  activity, negative = cell killing: -18.7%
[2]; [12]
  activity, negative = cell killing: -17%
[2]; [13]
  activity, negative = cell killing: -13.7%
[2]; tumour line A
  Potency: 15.8 µM (active)

## NCCNCCN
[1]
  max response: 9.59%
[2]; [11]
  activity, negative = cell killing: -28%
[2]; tumour line A
  Potency: 28.2 µM (active)
astro
  Potency: inactive

## CC(C)=CCC/C(C)=C/CC/C(C)=C/CSc1ccccc1C(=O)O
[3]
  Potency: inactive
[4]
  Potency: inactive

## COc1cc(OC)cc(N(CCNC(C)C)c2ccc3ncc(-c4cnn(C)c4)nc3c2)c1
[3]
  Potency: 10.3 µM (active)
[4]
  Potency: 13.1 µM (active)
[5]
  Potency: 17.6 µM (active)

## CN1CCC(c2c(O)cc(O)c3c(=O)cc(-c4ccccc4Cl)oc23)C1CO (stereo unspecified)
[3]
  Potency: 0.92 µM (active)
[4]
  Potency: 0.739 µM (active)
[5]
  Potency: 0.787 µM (active)
  activity change, negative = inhibition: -2.93%

## CC1(C)N=C(N)N=C(N)N1c1ccc(Cl)cc1
[6]
  Potency: inactive
[1]
  max response: -2.29%
astro
  Potency: inactive

## CCCCCCCCCCCCCCCCSCC(COC)COP(=O)([O-])OCC[N+](C)(C)C (stereo unspecified)
[6]
  Potency: inactive
[1]
  max response: -10.5%
[2]; [12]
  activity, negative = cell killing: -10.7%
[2]; [13]
  activity, negative = cell killing: 5.78%
[2]; tumour line A
  Potency: 22.4 µM (active)
astro
  Potency: inactive

## CN1C/C=C/CCOc2cccc(c2)-c2ccnc(n2)Nc2cccc(c2)C1
[3]
  Potency: 0.092 µM (active)
[4]
  Potency: 0.165 µM (active)
[5]
  Potency: 0.111 µM (active)
  activity change, negative = inhibition: -20%

## N#C/C(=C(\N)Sc1ccc(N)cc1)c1ccccc1C(F)(F)F
[3]
  Potency: inactive

## CC[C@@]1(O)C[C@H](O[C@H]2C[C@H](N(C)C)[C@H](O[C@H]3C[C@H](O)[C@H](O[C@H]4CCC(=O)[C@H](C)O4)[C@H](C)O3)[C@H](C)O2)c2c(cc3c(c2O)C(=O)c2c(O)cccc2C3=O)[C@H]1C(=O)OC
[1]
  Potency: 112 nM (active)
astro
  Potency: 0.447 µM (active)

## CCOC(=O)CN[C@@H](C(=O)N1CC[C@H]1C(=O)NCc1ccc(/C(N)=N/O)cc1)C1CCCCC1
[6]
  Potency: inactive
[1]
  max response: 9.4%
[2]; [11]
  activity, negative = cell killing: -9.76%
[2]; [12]
  activity, negative = cell killing: -14.5%
[2]; at 46 µM (top of the series), tumour line A
  activity, negative = cell killing: -18.3%
[2]; [13]
  activity, negative = cell killing: -15.2%
astro
  Potency: inactive

## C/C1=C2N=C(/C=C3N=C(/C(C)=C4\[N-]C(C(CC(N)=O)C4(C)CCC(=O)NCC(C)OP(=O)([O-])OC4C(CO)OC(n5cnc6cc(C)c(C)cc65)C4O)C4(C)N=C1C(CCC(N)=O)C4(C)CC(N)=O)C(CCC(N)=O)C\3(C)C)C(CCC(N)=O)C/2(C)CC(N)=O.[CH3-].[Co+3] (stereo unspecified)
[1]
  Potency: 22400 nM (active)
[2]; [12]
  activity, negative = cell killing: -36.9%

## NC(=O)c1sc(-c2ccsc2)cc1N
[3]
  Potency: inactive
[7]
  Potency: inactive

## CCC(=O)O[C@H]1CC[C@H]2[C@@H]3CCc4cc(O)ccc4[C@H]3CC[C@]12C
[1]
  max response: 3.09%
astro
  Potency: 12.6 µM (active)

## O=c1[nH]ccc2c(S(=O)(=O)N3CCCNCC3)cccc12
[3]
  Potency: inactive
[7]
  Potency: 26.7 µM (active)

## O=C(O)c1ccc2c3c1cccc3c(=O)n1c3ccccc3nc21
[3]
  Potency: inactive
[7]
  Potency: inactive

## CCCCCCCCCCCCC/C=C/[C@@H](O)[C@H](CO)N(C)C
[3]
  activity change, negative = cytotoxicity: -2.89% [at 5.11 µM]
[7]
  activity change, negative = inhibition: 11% [at 6.83 µM] and 6.76% [at 6.83 µM]
[8]
  activity change, negative = inhibition: -20.6% [at 3.88 µM]

## CS(=O)(=O)CCNCc1nc(-c2ccc3ncnc(Nc4ccc(OCc5cccc(F)c5)c(Cl)c4)c3c2)cs1
[3]
  activity change, negative = cytotoxicity: 4.91% [at 9.29 µM]
[7]
  Potency: inactive

## CCCCCCCC[N+](C)(C)CCCCCCCC
[6]
  Potency: inactive
[1]
  Potency: 7.94 µM (active) and 8.91 µM (active)
[9]
  Potency: 0.674 µM (active)
[10]
  Potency: inactive
astro
  Potency: 20 µM (active) and 12.6 µM (active)

## N[C@@H](C(=O)N[C@@H]1C(=O)N2C(C(=O)O)=C(CSc3cn[nH]n3)CS[C@H]12)c1ccc(O)cc1
[1]
  max response: -0.063%
[2]; [11]
  activity, negative = cell killing: -1.12%
[2]; [12]
  activity, negative = cell killing: -13.1%
[2]; [13]
  activity, negative = cell killing: 10.5%
astro
  Potency: inactive

## C=CC(=O)c1ccc2ccccc2c1
[3]
  Potency: inactive
[7]
  Potency: inactive
[8]
  Potency: inactive

## Cc1nc2c(O)cccc2c(=O)[nH]1
[3]
  Potency: inactive
[7]
  Potency: inactive
[8]
  Potency: inactive

## CN1CCN(CCC=C2c3ccccc3Sc3ccc(S(=O)(=O)N(C)C)cc32)CC1
[6]
  Potency: inactive
[2]; [13]
  activity, negative = cell killing: 4.82%
[2]; tumour line A
  Potency: 7.08 µM (active)
[2]; tumour line B
  Potency: 35.5 µM (active)
astro
  Potency: 31.6 µM (active)

## C#Cc1cccc(Nc2ncnc3cc(OC)c(OC)cc23)c1
[3]
  Potency: 5.17 µM (active)
[7]
  Potency: inactive

## C[N+]1(C)CCN(CC(O)(c2ccccc2)C2CCCCC2)CC1 (stereo unspecified)
[1]
  max response: -2.89%
[2]; [11]
  activity, negative = cell killing: 4.18%
[2]; [12]
  activity, negative = cell killing: -11.4%
[2]; [13]
  activity, negative = cell killing: 3.68%
astro
  Potency: inactive

## COc1cc(F)ccc1-c1ncnc(Nc2cccc(CS(C)(=N)=O)c2)n1 (stereo unspecified)
[3]
  Potency: 1.46 µM (active)
[4]
  Potency: 2.34 µM (active)
[5]
  Potency: 0.991 µM (active)
  activity change, negative = inhibition: -16.3%

## COc1c(Nc2ncc(Cl)c(N[C@H]3[C@H](C(N)=O)[C@@H]4C=C[C@@H]3C4)n2)ccc2c1CCC(N1CCOCC1)CC2 (stereo partly specified)
[3]
  Potency: 6.51 µM (active)
[4]
  Potency: inactive

## C=C1/C(=C\C=C2/CCC[C@]3(C)[C@@H]([C@H](C)OCCC(C)(C)O)CC[C@@H]23)C[C@@H](O)C[C@@H]1O
[1]
  max response: -1.53%
[2]; [11]
  activity, negative = cell killing: -19.1%
[2]; [12]
  activity, negative = cell killing: -17.2%
[2]; [13]
  activity, negative = cell killing: -27.4%
[2]; tumour line A
  Potency: 25.1 µM (active)

## CCOC(=O)CCC(=O)O[C@H]1[C@H](O[C@@H]2[C@@H](C)[C@H](O[C@H]3C[C@@](C)(OC)[C@@H](O)[C@H](C)O3)[C@@H](C)C(=O)O[C@H](CC)[C@@](C)(O)[C@H](O)[C@@H](C)C(=O)[C@H](C)C[C@@]2(C)O)O[C@H](C)C[C@@H]1N(C)C
[1]
  max response: -6.05%
[2]; [11]
  activity, negative = cell killing: -6.36%
[2]; [12]
  activity, negative = cell killing: -16.9%
[2]; [13]
  activity, negative = cell killing: 1.07%
[2]; tumour line A
  Potency: 35.5 µM (active)
astro
  Potency: inactive
